Data from PubChem BioAssay (NCI).
About 79,000 compounds went through this panel and 15% of them were active in at least one assay; those are over-represented in the sample as a whole. Active and inactive are the calls of the source. Cut-off read from the data, not from the text of the source: active = growth inhibition above about 70%; inactive = the rest. Where a SMILES comes first, the peptide text is derived from it. The star is where a group is joined. Cbz = O=C(OCc1ccccc1)*

test: NCI Yeast Anticancer Drug Screen. Data for the sgs1 mgt1 strain (AID 161);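 note: 0% = growth of cultures given vehicle only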; conditions: S. cerevisiae sgs1 mgt1 strain, at 50.0 µM, stronger effect = higher value
Procedure, shortened: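 Yeast cells carrying a defined DNA-repair defect were exposed to test compounds. Growth inhibition was measured relative to vehicle-treated controls.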

SMILES | growth inhibition
Cc1cc(C)nc(N)n1 | -1.85% (inactive)
CC(NC(=O)NC(C)(C)C)NC(=O)C(N)CC(=O)O (stereo not given) | -25.4% (inactive)
COC1Cc2c(C)c(OC(C)=O)c3cccnc3c2O1 (stereo not given) | 10.8% (inactive)
CCOC(=O)/C(C#N)=N\Nc1ccccc1 | -1.7% (inactive)
CCCC(C)c1ccc(OCc2ccc(C)cc2)cc1 (stereo not given) | -18.1% (inactive)
O=C1CSC(/C(=C\c2ccc(Cl)cc2)c2nc3ccccc3[nH]2)=N1 | -4.15% (inactive)
Cc1ccc(NC(=O)COc2ccc(Cl)cc2)c(C)c1 | 12.8% (inactive)
CCCCCCCCCCCCSc1nc2c([nH]1)c(=O)n(C)c(=S)n2C | -31.9% (inactive)
CC(=O)CCC(=O)c1ccoc1 | 4.4% (inactive)
O=S(O)CCCCSSCC(O)CO (stereo not given) | 15.2% (inactive)
Cc1c(Cl)cc(C(C)(C)C)c(O)c1Cc1c(C)c(Cl)cc(C(C)(C)C)c1O | -46.6% (inactive)
COc1ccc(-c2cc(N3CCN(c4ccccc4)CC3)c(C#N)c(=O)o2)cc1 | 18.5% (inactive)
CC(=O)CCCC(CC(C)O)[Si](C)(C)C (stereo not given) | -1.05% (inactive)
COC(=O)C1(CC(=O)c2cccs2)NC(=S)NC(=O)C1C#N (stereo not given) | -7.5% (inactive)
CCCCCCCCCCOc1ccc(OCCCCCCCCC)cc1 | 12.9% (inactive)
c1ccc(-c2cc[c]([Sn]([c]3ccccc3)([c]3ccccc3)[c]3ccccc3)cc2)cc1 | 96.8% (active)
N#Cc1c[nH]c2cccc([N+](=O)[O-])c12 (tested in a mixture with another compound) | 7.8% (inactive)
O=c1[nH]cnc2c1cnn2Cc1ccccc1 | 1.2% (inactive)
NC(=O)/C(=N/O)c1ccccc1 | 1.7% (inactive)
CCOC(=O)C(NC(=O)c1ccccc1)(N1CCOCC1)C(F)(F)F (stereo not given) | 8.05% (inactive)

SMILES | growth inhibition
CC1(C)CC(=O)C(C(CCC2CCCCC2=O)C2C(=O)CC(C)(C)CC2=O)C(=O)C1 (stereo not given) | 10% (inactive)
c1ccc2c(c1)oc1cc3c(cc12)n1nnnc1c1cccn31 | -3.45% (inactive)
CCCCCCCCCCCC(=O)NC(=S)Nc1ccc(C)c(C)c1 | 54.6% (inactive)
O=C(NNC1=NCCCCN1)Nc1ccc(Cl)cc1 | 26.4% (inactive)
Cc1ccc(S(=O)(=O)OCC(F)(F)C(F)(F)C(F)(F)CO)cc1 | 22.2% (inactive)
CCOC(=O)CCC1(C(=O)OC)C(=O)CCCCCCCC1C(=O)OC (stereo not given) | 20.3% (inactive)
Cc1ccc(Nc2ccc(Nc3ccc(C)cc3)c3c2C(=O)c2ccccc2C3=O)cc1 | -4.15% (inactive)
CCSCCOC(=S)Nc1ccccc1 | -4.9% (inactive)
CCC(=N\NC(=S)NC)/C(C)=N\NC(=S)NC | -6.5% (inactive)
O=C(O)c1c(Br)c(Br)c(Br)c(Br)c1C(=O)Nc1ccc(Cl)c(Cl)c1 | -0.75% (inactive)
CC1=NNC(=O)C1 | -8.1% (inactive)
CCOC(=O)CCC(NC(=O)OCc1ccccc1)C(=O)NC(CCC(=O)OCC)C(=O)OCC (stereo not given) (Cbz-Glu(OEt)-Glu(OEt)-OEt; configuration not given here) | -11.4% (inactive)
CCc1cc(Cc2cc(CC)c(NC(=O)C(=O)CC(=O)c3sc(-c4cccnc4)nc3C)c(CC)c2)cc(CC)c1NC(=O)C(=O)CC(=O)c1sc(-c2cccnc2)nc1C | -27.8% (inactive)
CCc1cc(CSc2ccc(Cl)cc2)ccc1N | 98.8% (active)
COc1cc(C(=O)N2C[C@H](O)C[C@H]2C(=O)O)cc(OC)c1OC | -32.8% (inactive)
COc1ccccc1NC(=S)N/N=C/c1ccccn1 | 24.4% (inactive)
CC(Oc1cc(Cl)c(Cl)cc1Cl)C(=O)NC(Cc1ccccc1)C(=O)O (stereo not given) | 13.5% (inactive)
CC(C)=CC1C[C@H](C2CC=C3C2(C)CCC2[C@@]3(C)C(=O)CC3[C@]2(C)C=CC(=O)[C@]3(C)CO)CO1 (stereo not given in full) | 81.8% (active)
O=C1CSCCO1 | -3.6% (inactive)
CNC(=O)OCc1nc(SC(C)C)n(C)c1COC(=O)NC | -27.9% (inactive)

test: NCI Yeast Anticancer Drug Screen. Data for the cln2 rad14 strain (AID 165);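 note: 0% = growth equal to vehicle treated cultures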; conditions: S. cerevisiae cln2 rad14 strain, at 50.0 µM, stronger effect = higher value
Procedure, shortened: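 Relative to vehicle controls, growth inhibition of compound-treated cln2 rad14 yeast was recorded.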

SMILES | growth inhibition
Cc1cc(C)nc(N)n1 | -42.9% (inactive)
CC(NC(=O)NC(C)(C)C)NC(=O)C(N)CC(=O)O (stereo not given) | 19.4% (inactive)
COC1Cc2c(C)c(OC(C)=O)c3cccnc3c2O1 (stereo not given) | 18.6% (inactive)
CCOC(=O)/C(C#N)=N\Nc1ccccc1 | -25.3% (inactive)
CCCC(C)c1ccc(OCc2ccc(C)cc2)cc1 (stereo not given) | 13.8% (inactive)
O=C1CSC(/C(=C\c2ccc(Cl)cc2)c2nc3ccccc3[nH]2)=N1 | 11.7% (inactive)
Cc1ccc(NC(=O)COc2ccc(Cl)cc2)c(C)c1 | 9.45% (inactive)
CCCCCCCCCCCCSc1nc2c([nH]1)c(=O)n(C)c(=S)n2C | 16.4% (inactive)
CC(=O)CCC(=O)c1ccoc1 | -10.1% (inactive)
O=S(O)CCCCSSCC(O)CO (stereo not given) | 63.5% (inactive)
Cc1c(Cl)cc(C(C)(C)C)c(O)c1Cc1c(C)c(Cl)cc(C(C)(C)C)c1O | 12.3% (inactive)
COc1ccc(-c2cc(N3CCN(c4ccccc4)CC3)c(C#N)c(=O)o2)cc1 | 15.8% (inactive)
CC(=O)CCCC(CC(C)O)[Si](C)(C)C (stereo not given) | -14.2% (inactive)
COC(=O)C1(CC(=O)c2cccs2)NC(=S)NC(=O)C1C#N (stereo not given) | -3.35% (inactive)
CCCCCCCCCCOc1ccc(OCCCCCCCCC)cc1 | -45% (inactive)
c1ccc(-c2cc[c]([Sn]([c]3ccccc3)([c]3ccccc3)[c]3ccccc3)cc2)cc1 | 99.2% (active)
N#Cc1c[nH]c2cccc([N+](=O)[O-])c12 (tested in a mixture with another compound) | 17.9% (inactive)
O=c1[nH]cnc2c1cnn2Cc1ccccc1 | 2.1% (inactive)
NC(=O)/C(=N/O)c1ccccc1 | 1.25% (inactive)
CCOC(=O)C(NC(=O)c1ccccc1)(N1CCOCC1)C(F)(F)F (stereo not given) | 15.8% (inactive)

SMILES | growth inhibition
CC1(C)CC(=O)C(C(CCC2CCCCC2=O)C2C(=O)CC(C)(C)CC2=O)C(=O)C1 (stereo not given) | 1.95% (inactive)
c1ccc2c(c1)oc1cc3c(cc12)n1nnnc1c1cccn31 | 16.4% (inactive)
CCCCCCCCCCCC(=O)NC(=S)Nc1ccc(C)c(C)c1 | -13.6% (inactive)
O=C(NNC1=NCCCCN1)Nc1ccc(Cl)cc1 | 7.4% (inactive)
Cc1ccc(S(=O)(=O)OCC(F)(F)C(F)(F)C(F)(F)CO)cc1 | -15.6% (inactive)
CCOC(=O)CCC1(C(=O)OC)C(=O)CCCCCCCC1C(=O)OC (stereo not given) | 20.6% (inactive)
Cc1ccc(Nc2ccc(Nc3ccc(C)cc3)c3c2C(=O)c2ccccc2C3=O)cc1 | 5% (inactive)
CCSCCOC(=S)Nc1ccccc1 | 0.7% (inactive)
CCC(=N\NC(=S)NC)/C(C)=N\NC(=S)NC | -36.1% (inactive)
O=C(O)c1c(Br)c(Br)c(Br)c(Br)c1C(=O)Nc1ccc(Cl)c(Cl)c1 | -11.1% (inactive)
CC1=NNC(=O)C1 | -14.8% (inactive)
CCOC(=O)CCC(NC(=O)OCc1ccccc1)C(=O)NC(CCC(=O)OCC)C(=O)OCC (stereo not given) (Cbz-Glu(OEt)-Glu(OEt)-OEt; configuration not given here) | 7.55% (inactive)
CCc1cc(Cc2cc(CC)c(NC(=O)C(=O)CC(=O)c3sc(-c4cccnc4)nc3C)c(CC)c2)cc(CC)c1NC(=O)C(=O)CC(=O)c1sc(-c2cccnc2)nc1C | -0.05% (inactive)
CCc1cc(CSc2ccc(Cl)cc2)ccc1N | 97.2% (active)
COc1cc(C(=O)N2C[C@H](O)C[C@H]2C(=O)O)cc(OC)c1OC | -5.75% (inactive)
COc1ccccc1NC(=S)N/N=C/c1ccccn1 | 8.95% (inactive)
CC(Oc1cc(Cl)c(Cl)cc1Cl)C(=O)NC(Cc1ccccc1)C(=O)O (stereo not given) | 25.6% (inactive)
CC(C)=CC1C[C@H](C2CC=C3C2(C)CCC2[C@@]3(C)C(=O)CC3[C@]2(C)C=CC(=O)[C@]3(C)CO)CO1 (stereo not given in full) | 78% (active)
O=C1CSCCO1 | -37% (inactive)
CNC(=O)OCc1nc(SC(C)C)n(C)c1COC(=O)NC | 4.3% (inactive)
